This passage reports growth inhibition results from PubChem BioAssay (NCI).

SMILES strings stand for the structures. Compounds without any hit were thinned out: in the full panel of roughly 79,000, 15% have a hit. Values without a mark were called inactive. Calls of active or inactive are those of the source. No stated cut-off is given here; in the data, active means growth inhibition above about 70%; inactive means the rest.

A short description of assay [1]: NCI Yeast Anticancer Drug Screen. Data for the rad50 strain (AID 155).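 Further: 0% = growth of vehicle-only cultures of the same strain.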 As to conditions: S. cerevisiae rad50 strain growth inhibition; at 50.0 µM; hits give high values. The method, boiled down:
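Readout: growth inhibition relative to vehicle-treated cultures. Compound exposure was carried out in a genetically defined yeast strain deficient in DNA damage repair.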

Assay [2] is described as follows: NCI Yeast Anticancer Drug Screen. Data for the mec2-1 strain (AID 157). As to conditions: S. cerevisiae mec2-1 strain, at 50.0 µM, hits give high values. The method in brief: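 mec2-1 yeast strain, carrying an alteration in DNA damage repair or cell cycle control, was exposed to compounds; growth inhibition was measured relative to vehicle-treated controls.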
Assay [3] is described as follows: NCI Yeast Anticancer Drug Screen. Data for the sgs1 mgt1 strain (AID 161).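 Further: 0% = growth of cultures given vehicle only.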 As to conditions: S. cerevisiae sgs1 mgt1 strain, at 50.0 µM, hits give high values. The method, boiled down:
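This yeast growth screen uses a strain with defined DNA-repair lesions; compound-treated growth is compared with vehicle-treated growth.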

Assay [4] in a line: NCI Yeast Anticancer Drug Screen. Data for the cln2 rad14 strain (AID 165).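 Further: 0% = growth equal to vehicle treated cultures.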 The following applies: S. cerevisiae cln2 rad14 strain, at 50.0 µM, hits give high values. The method in brief: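 Yeast carrying cln2 and rad14 alterations (cell cycle control and DNA damage repair) were exposed to compounds. Growth inhibition was measured against vehicle-treated controls.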
The nature of assay [5]: NCI Yeast Anticancer Drug Screen. Data for the bub3 strain (AID 167). The following applies: S. cerevisiae bub3 mutant strain, at 50.0 µM, hits give high values. The method, boiled down: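 Readout: yeast growth inhibition, expressed relative to vehicle-only wells. The test organism is a mutant strain from a panel with lesions in DNA repair or checkpoint genes.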
The nature of assay [6]: NCI Yeast Anticancer Drug Screen. Data for the mlh1 rad18 strain (AID 175). The following applies: S. cerevisiae mlh1 rad18 strain growth inhibition; at 50.0 µM; hits give high values. The method in brief: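 Growth inhibition of the yeast strain was measured after compound exposure and expressed relative to vehicle-treated controls. The strain carries defined defects in DNA damage repair.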

Regarding `CCCCOCCC1CCNCC1`, the growth inhibition in assay [1] was -46%; in assay [2], -44.1%; in assay [3] it was -51.5%; in assay [4], 10.8%; in assay [5] it was -48%; in assay [6], -24%.

In the case of `O=c1c2ccccc2c2nccn2c2ccccc12`, the growth inhibition in assay [1] was 13.8%; in assay [2] it was 3%; in assay [3], 19.1%; in assay [4], -9.1%; in assay [5], -0.3%; in assay [6], -5.25%.

Consider `CN(CC(N)=O)C(=O)c1cnc2ccccc2c1`, for which the growth inhibition is 9.65% in assay [1]; 18.6% in assay [2]; -1.05% in assay [3]; 8.05% in assay [4]; 14.1% in assay [5]; 0.4% in assay [6].

Consider `CCN(CC)CCN1C(=O)c2cccc3cc(N)cc(c23)C1=O`, for which the growth inhibition in assay [1] was -1.9%; in assay [2], -27.3%; in assay [3] it was -7.4%; in assay [4], -3.75%; in assay [5] it was -9.6%; in assay [6], 2.2%.

As to `O=C(Nc1ccc(Br)cc1)Nc1ccc(Br)cc1`, the growth inhibition is -23.3% in assay [1]; 8.15% in assay [2]; 15.3% in assay [3]; -36.4% in assay [4]; 31.9% in assay [5]; 6.25% in assay [6].

For `CN(C)C(=O)Sc1ccc([N+](=O)[O-])cc1Cl`, the growth inhibition in assay [1] was 15.4%; in assay [2], 4.6%; in assay [3], 5.7%; in assay [4] it was 14.6%; in assay [5], -4.3%; in assay [6], 16.8%.

As to `CCC(C)C(CO)N=Cc1ccccc1O.O.[Cu]` (stereo not given), the growth inhibition in assay [1] was 65.3%; in assay [2], 82.3% (active); in assay [3] it was 74% (active); in assay [4], 62%; in assay [5], 80.2% (active); in assay [6], 83.3% (active).

For `CN(c1cn(C2CC[C@@H](CO)O2)c(=O)[nH]c1=O)C1CCCCC1` (stereo not given in full), the growth inhibition in assay [1] is -35.8%; in assay [2], -13.4%; in assay [3], -58.4%; in assay [4], -6%; in assay [5], 5.35%; in assay [6], -41.5%.

For the compound `CCOC(=O)C(Cc1ccc(OCc2ccccc2)c(OCc2ccccc2)c1)(NC=O)C(=O)OCC`, the growth inhibition in assay [1] was 36.6%; in assay [2] it was -1.6%; in assay [3], 19.8%; in assay [4], -14.8%; in assay [5], -9.9%; in assay [6], 9%.

Take `CC(=O)NC(C)(C)C1CCC(C)CC1` (stereo not given): the growth inhibition in assay [1] is -7.95%; in assay [2], 5.45%; in assay [3] it was 1.55%; in assay [4], 8.05%; in assay [5] it was 9.65%; in assay [6] it was -38.8%.

On to `BrC1C2CC/C=C\CCC12` (stereo not given), for which the growth inhibition is 43.9% in assay [1]; 22.7% in assay [2]; 10.9% in assay [3]; 11.6% in assay [4]; 18% in assay [5]; 13.9% in assay [6].

With `O=C(NCc1ccccc1)Nc1cccc2c(NC(=O)NCc3ccccc3)cccc12`, the growth inhibition is -32.3% in assay [1]; -31.2% in assay [2]; -26.9% in assay [3]; -8.15% in assay [4]; -27.5% in assay [5]; -7.95% in assay [6].

On to `CCCCCCCCCCCOCCC1C(C(C)OCCN2CCCC2)OC2OC(C)(C)OC21` (stereo not given), for which the growth inhibition in assay [1] is 91.5% (active); in assay [2], 92.8% (active); in assay [3] it was 90.5% (active); in assay [4], 90.4% (active); in assay [5] it was 88.2% (active); in assay [6] it was 89% (active).

As to `Cc1cc(Br)ccc1C1=C(O)C(=O)NC1=O`, the growth inhibition was 5.55% in assay [1]; -10.4% in assay [2]; 10.7% in assay [3]; -32.3% in assay [4]; -1.7% in assay [5]; -5.4% in assay [6].

As for `Cc1nc(C(N)=S)sc1C(=O)CC(=O)C(=O)Nc1c(C(C)C)cccc1C(C)C`, the growth inhibition in assay [1] is -28.1%; in assay [2], -41.6%; in assay [3], -31.8%; in assay [4] it was -24.9%; in assay [5], -8.55%; in assay [6], -22.1%.

As for `CC(C)/C(=N\[N+](C)(C)C)c1ccccc1`, the growth inhibition in assay [1] is 0.4%; in assay [2], -22.8%; in assay [3], -21.8%; in assay [4], -3.05%; in assay [5], -22.7%; in assay [6], 5.15%.

As to `CC(C)(Cc1ccccc1)NC1=NCCO1`, the growth inhibition in assay [1] is -31.9%; in assay [2], -18.8%; in assay [3], -17.6%; in assay [4], -6.2%; in assay [5] it was -12.2%; in assay [6], -2.6%.

`O=C(O)CCC(NC(=O)CCC(NC(=O)OCc1ccccc1)C(=O)OCc1ccccc1)C(=O)OCc1ccccc1` (stereo not given): the growth inhibition in assay [1] was -13.1%; in assay [2] it was -31.5%; in assay [3], -10.6%; in assay [4], 9.2%; in assay [5], 5.4%; in assay [6] it was -10.8%.

With `O=P(Nc1ccc(Cl)c(Cl)c1)(N1CCCCC1)N1CCCCC1`, the growth inhibition in assay [1] is 3.5%; in assay [2] it was -47.8%; in assay [3] it was -12.4%; in assay [4] it was -12.8%; in assay [5], 2.45%; in assay [6] it was 14.7%.

Turning to `COc1ccccc1NC(=S)N/N=C/c1ccccn1`, the growth inhibition in assay [1] is -16.6%; in assay [2], 15.9%; in assay [3], 24.4%; in assay [4] it was 8.95%; in assay [5], 17.7%; in assay [6], 14%.
